Only some compounds are listed: those with a hit (about 1.6% of all), similar ones and a draw of the others.
Rce1 inh: inhibitors of yeast Ras-converting enzyme. 0.27% of 290,000 active. calls only. Q03530. yeast membranes, quenched prenylated peptide cleavage fluorescence;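 active means fall in fluorescence gain of 50% or more versus controls, with final raw signal at or below 3038400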;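 further: plate controls were neutral control wells for no effect and wells lacking membranes for full effect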
NPR2 activator: GC-B (human) receptor activation. HEK293-GC-B cells, CNP EC30, cGMP TR-FRET; 0% at EC30 CNP, 100% saturating CNP. 0.11% of 370,000 active. P20594. activation, % at 10 µM;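 active means activation at 10 µM reaching about 35% in either raw or pattern-adjusted values, limit read from the data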
V-ATPase pH: yeast V-ATPase proton transport regulation by pHLuorin | S. cerevisiae, pHLuorin cytosolic pH fluorescence | response, % at 10 µM | 0.37% of 350,000 active | AID 504577; in the data active means response mostly above about 7.3%, no sharp cut-off; inactive means mostly below about 5.4%; further: actives read high
NPR1 activator: GC-A (human) enzyme activation | HEK293 GC-A cells, cGMP TR-FRET, EC30 ANP; 0% at EC30 ANP, 100% saturating ANP | 0.14% of 370,000 active | activation, % at 10 µM | P16066; in the data active means activation above about 40%
NSD2 inh: blocks human histone methyltransferase NSD2; AID 743445; 0.54% of 310,000 active; NSD2 peptide methylation, AlphaScreen, 120 min; inhibition, % at 12.5 µM; O96028; in the data active means inhibition above about 50%
Efflux pump inh: antifungal efflux pump inhibition, Nile Red retention. S. cerevisiae Candida pump triplex. inhibition, % at 10 µM. 0.44% of 330,000 active. AID 485275;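 active means plate passing quality check with inhibition over a set limit, or well fluorescence over plate mean plus 4 SD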;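 further: Nile Red retained in pooled yeast measured as flow cytometry median fluorescence; 0% = buffer negative control and 100% = Enniatin B positive control; higher means more Nile Red kept so more efflux inhibition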
Cmpd fluor yeast: counter-screen for efflux pump inhibitors: compound fluorescence. S. cerevisiae AD/pABC3, flow cytometry. shares compounds with Efflux pump inh. 4% of 1,700 active. AID 588517. fluorescence ratio to DMSO, % at 10 µM;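 active means fluorescence ratio to DMSO above its plate's cutoff, the plate mean ratio plus 5 SD, cut at about 210% in these data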;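 further: unstained yeast with no Nile Red so the signal is compound autofluorescence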
Mdr1 pump inh: blocks the Candida albicans Mdr1 efflux pump in yeast. AID 588518. 1% of 1,700 active. shares compounds with Efflux pump inh. S. cerevisiae AD/CaMDR1, Nile Red efflux, flow cytometry. inhibition, % at 10 µM; in the data active means inhibition above about 26%;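 further: 0% = DMSO vehicle and 100% = reference inhibitor; higher means more Nile Red retained so more efflux inhibition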
Cdr2 pump inh: inhibitors of Candida albicans Cdr2 efflux pump; S. cerevisiae AD/CaCDR2, Nile Red retention, flow cytometry; 4% of 1,700 active; AID 588520; shares compounds with Efflux pump inh; Nile Red retention ratio vs DMSO, % at 10 µM; in the data active means Nile Red retention ratio vs DMSO above about 190%;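 further: higher ratio means more blocking of Cdr2 efflux of the dye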
Cdr1 pump inh: blocks the Candida albicans Cdr1 efflux pump in yeast | 1% of 1,700 active | S. cerevisiae AD/CaCDR1, Nile Red efflux, flow cytometry | shares compounds with Efflux pump inh | inhibition, % at 10 µM;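 active means inhibition above the screen-wide mean plus twice its standard deviation, cut at about 32% in these data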
Active calls of the source: *; i = inactive; · = not tested or not shown.

SMILES | Rce1 inh | NPR2 activator | V-ATPase pH | NPR1 activator | NSD2 inh | Efflux pump inh | Cmpd fluor yeast | Mdr1 pump inh | Cdr2 pump inh | Cdr1 pump inh
O=C(NCCN1CCC2(CC1)C(=O)NCN2c1ccccc1)c1cccc(F)c1 | · | 6.0 | · | -5.8 | · | · | · | · | · | ·
N#Cc1ccc2nc(-c3ccc(CN4CCC(n5nnc6ccccc65)CC4)cc3)c(-c3ccccc3)nc2c1 | · | 15.4 | · | 1.1 | 0.5 | · | · | · | · | ·
O=C(NC1CN2CCC1CC2)c1cc(-c2ccc(Cl)cc2)nc2ccccc12 (stereo not drawn) | · | 0.5 | · | -7.3 | 2.6 | · | · | · | · | ·
S=P(c1ccccc1)(c1ccccc1)c1c[n+](Cc2ccccc2)c2ccccn12 | · | -4.3 | · | -1.2 | 1.8 | · | · | · | · | ·
O=C(CCN1CCCCC1)Nc1ccc(Br)cc1C(=O)c1ccccc1 | i | -8.8 | 0.9 | -8.4 | 0.7 | 1.4* | 102.2 | -0.1 | 112.4 | 0.0
CC(=O)N1c2ccccc2C(c2ccccc2)=NCC1C(=O)NC1CCCCC1 (stereo not drawn) | · | -1.4 | · | -2.7 | · | · | · | · | · | ·
NS(=O)(=O)c1ccc(N=Nc2c(O)[nH]c(=S)[nH]c2=O)cc1 | i | -4.0 | 0.7 | -3.7 | 3.4 | 0.0 | · | · | · | ·
O=C(Cn1ncc2c3ccccc3n(Cc3ccccc3F)c2c1=O)N1CCC2(CC1)OCCO2 | i | 41.5* | 1.5 | 29.4 | 7.4 | -0.2 | · | · | · | ·
O=C(O)C(Br)Br | · | -7.1 | · | 2.4 | · | · | · | · | · | ·
CCOC(=O)c1c(C)n(COCCO)c2ccc(O)cc12 | i | 6.0 | 0.9 | -0.2 | -1.1 | 7.5* | 91.8 | -0.2 | 91.4 | -0.1
N#Cc1ccc(NC(=S)N2Cc3cc(Br)ccc3-n3nncc3C2)cc1 | · | -8.1 | · | -13.9 | · | · | · | · | · | ·
CCN(CC)c1ccc(/C=C2\C(=O)NC(=O)N(Cc3ccco3)C2=O)cc1 | i | 1.7 | -0.9 | 15.1 | 40.3 | 0.5* | 82.2 | 0.3 | 101.7 | -0.2
C/C(=N\N1CCCCC1)c1c(O)[nH]c(=O)[nH]c1=O | i | 2.7 | 2.7 | 0.7 | -2.2 | 16.4* | 111.1 | -0.1 | 103.0 | 0.1
CC1=CC(=O)OC2CC3OC4C[C@@H](C)C5OC6CC7O[C@]8(C)C/C=C\C9OC%10CC%11OC(CC(C)CO)CC(O)[C@]%11(C)OC%10CC9OC8C[C@]7(C)O[C@]6(C)CCC5OC4C[C@]3(C)OC12 (stereo partly drawn) | i | 2.9 | 3.4 | 3.4 | · | 1.4* | 105.0 | 0.2 | 105.7 | 0.8
CC1C2Cc3ccc(O)cc3C1(C)CCN2CC1CC1 (stereo not drawn) | · | -4.5 | · | 1.1 | · | · | · | · | · | ·
CC1CCC(NCC(O)c2ccccc2)CC1 (stereo not drawn) | i | 1.8 | -3.7 | 3.1 | -1.6 | 8.2* | 107.9 | -0.1 | 99.6 | -0.1
CCCCn1c(=O)c(C=Nc2ccc(Cl)cc2)c(O)n(Cc2ccco2)c1=O | · | 1.0 | 0.3 | -0.1 | · | 0.0 | · | · | · | ·
C=COCCn1c(C)c(C(C)=O)c2cc(O)ccc21 | i | -1.7 | -1.0 | 24.5 | -3.4 | 0.0 | · | · | · | ·
C=CC1CN2CCC1CC2c1[nH]c2ccccc2c1CCO (stereo not drawn) | i | 3.7 | -0.1 | -2.2 | -1.8 | 12.6* | 88.7 | 0.1 | 97.5 | -0.3
C=C[C@H]1CN2CC[C@H]1C[C@H]2[C@H](O)c1ccnc2ccccc12 | · | -2.9 | 1.1 | 0.8 | · | 0.0 | · | · | · | ·
O=S(=O)(c1ccc2ccccc2c1)N1Cc2cc(Br)ccc2-n2nncc2C1 | · | -10.1 | · | -16.6 | · | · | · | · | · | ·
Nc1ccc2ccc3cccc[n+]3c2c1 | i | -2.6 | -74.7 | 18.0 | 24.2 | 3.8* | 272.0* | 3.9 | 184.9* | 2.6

High-throughput results as filed in PubChem BioAssay.
